Screening data: PubChem, National Center for Advancing Translational Sciences (NCATS)
Shown are actives, neighbours in structure and some others; about 11% of the full set was active somewhere.
JMJD2A Tudor = JMJD2A Tudor domain (human) inhibition | O75164 | AlphaScreen JMJD2A-Tudor / H3K4me3 peptide binding | Potency, µM (doses to about 114 µM), without a hit: at the highest dose activity change, negative = inhibition, hits mostly inhibitors | 390,000 compounds, 4.4% hits | AID 504339; note: % is set by controls: 0 for no effect and ±100 for the full control effect; nearly all actives have a fitted effect of over 50% in size
L3MBTL1 block = L3MBTL1 (human) inhibition; Q9Y468; AlphaScreen L3MBTL1–H3K9me1 peptide binding; Potency, µM (series often up to 57.1 µM), for the others: at the highest dose activity, negative = inhibition, usual class: inhibitors; 230,000 compounds, 0.66% hits; note: % is set by controls: 0 for no effect and ±100 for the full control effect; nearly all actives have a fitted effect of over 60% in size
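Read-out is AlphaScreen signal from streptavidin donor and nickel chelate acceptor beads (10 ug/mL final each) bridging L3MBTL1 (50 nM) and biotinylated K9-monomethylated H3(1-15) peptide (75 nM), after 30 min compound exposure at room temperature.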
BAZ2B block = blocks human BAZ2B. Q9UIF8. AlphaScreen BAZ2B-H3K14Ac peptide displacement. Potency, µM (doses to about 114 µM), inactives show at the highest dose activity change, negative = inhibition, hits mostly inhibitors. 360,000 compounds, 4.4% hits; note: % is set by controls: 0 for no effect and ±100 for the full control effect; nearly all actives have a fitted effect of over 60% in size
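BAZ2B (50 nM) with biotin-H3(5-23)K14Ac peptide (50 nM) in PBS pH 7.4, 0.01% Tween-20, preformed 30 min, then compound 30 min at room temperature; top concentration 110uM. AlphaScreen streptavidin donor/nickel chelate acceptor beads (10 ug/mL final), 20 min dark, signal read.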
HP1b chromo inh = blocks HP1-beta chromodomain binding to methylated histone tails | P83916 | AlphaScreen HP1-beta / biotin-H3K9me3 peptide binding | Potency, µM (series often up to 114 µM), for inactives: top-dose activity change, negative = inhibition, actives largely listed as inhibitors | 390,000 compounds, 0.56% hits; note: nearly all actives have a fitted effect of over 70% in size
Target sequence (P83916 whole entry, looked up): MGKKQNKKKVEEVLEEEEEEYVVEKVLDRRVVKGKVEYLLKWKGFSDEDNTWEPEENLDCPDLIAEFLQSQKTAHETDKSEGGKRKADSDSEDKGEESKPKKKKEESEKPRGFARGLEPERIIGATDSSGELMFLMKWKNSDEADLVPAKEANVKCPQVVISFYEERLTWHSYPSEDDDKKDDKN
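AlphaScreen: HP1-beta (50 nM) preformed 30 min with biotin-H3(1-18)K9me3 peptide (50 nM) in PBS pH 7.4, 0.01% Tween-20. Compound added for 30 min at RT, then streptavidin donor/nickel chelate acceptor beads (10 ug/mL) for 30 min.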
G9a block = G9a (human) methyltransferase inhibition. Q96KQ7. G9a H3K9 monomethylation, AlphaScreen, 2 h. Potency, µM (doses to about 102 µM), without a hit: top-dose activity, negative = inhibition, hits mostly inhibitors. 350,000 compounds, 8.8% hits. AID 504332; note: % is set by controls: 0 for no effect and ±100 for the full control effect; nearly all actives have a fitted effect of over 75% in size
Target sequence (Q96KQ7 913-1193 limits assumed): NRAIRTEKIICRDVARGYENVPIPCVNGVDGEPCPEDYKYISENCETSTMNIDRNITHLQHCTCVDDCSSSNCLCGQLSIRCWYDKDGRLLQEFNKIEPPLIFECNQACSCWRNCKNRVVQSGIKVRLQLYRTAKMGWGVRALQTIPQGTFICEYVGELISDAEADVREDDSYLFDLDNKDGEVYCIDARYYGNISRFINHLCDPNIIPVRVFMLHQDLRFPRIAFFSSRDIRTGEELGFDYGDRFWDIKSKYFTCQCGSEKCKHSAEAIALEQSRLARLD
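Quantitative HTS format: methyltransferase activity on a biotin-tagged H3K9 peptide is measured by AlphaScreen, using a rabbit anti-monomethyl-H3K9 antibody with streptavidin donor and anti-IgG acceptor beads. Final levels are 20 nM enzyme, 500 nM peptide, 20 uM SAM; 2 h RT.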
* hit, by the source's call; u = inconclusive; x = not tested or not shown; ! = repeats disagree; [ ] = dose if it differs, or a comment. Calls come from the whole dose curve; as a rule, active = well fitted inhibition curve with a large enough effect; inconclusive = small, poorly fitted or top-dose-only effect; inactive = no such curve, though single readings can be large or run the other way. Potency is the fitted concentration of half-maximal effect.

SMILES | JMJD2A Tudor | L3MBTL1 block | BAZ2B block | HP1b chromo inh | G9a block
CC(C)c1ccc(/C=N/N2CCN(c3ccccn3)CC2)cc1 | -28% | -11% | -23% | 6% | u
CCc1cccc(C)c1NC(=O)COC(=O)CNS(=O)(=O)/C=C/c1ccccc1 | -2% | -6% | -9% | 27% | u
Cc1cc(C)n(/N=C\c2c(O)ccc3ccccc23)c(=O)c1C(N)=O | 89µM* | x | 1% | 19% | 1.1µM*
CCCSCCCNC(=O)C1CCN(c2nc3ccccc3nc2C(F)(F)F)CC1 | -6% | x | -1% | 19% | -15%[59 µM]
COc1ccc(NS(=O)(=O)c2cc3c(cc2C)N(C)CCO3)cc1 | u | -6% | 50µM* | -12% | 11%
C=CCNc1nc(C)c(C(C)=O)cc1C#N | 1% | x | 50µM* | 47% | 11%
CCOc1ccc2[nH]c(=O)c(=O)[nH]c2c1 | 5% | x | -6% | 21% | -30%[12.7 µM]
O=C(CCc1ccccc1)N1CCN(S(=O)(=O)c2cccs2)CC1 | 1% | x | -12% | 22% | 25%
CC(=O)N1CCCc2cc(S(=O)(=O)N(C)CC(=O)Nc3cccc(Cl)c3C)ccc21 | -15% | x | 2% | 12%[57 µM] | 8%[59 µM]
COc1ccc(N2CCCC2)c(NC(=O)c2ccc([N+](=O)[O-])o2)c1 | 28µM* | x | 14µM* | 35µM* | u
COc1ccccc1NC(=O)c1cc2ccc(O)cc2o/c1=N\O | u | -3% | -10% | 52% | u
CSCSC1=C(C#N)C(c2ccc(Cl)cc2)C(C(C)=O)=C(C)N1 (stereo unspecified) | x | 27% | 11% | x | 7.9µM*
CC1=C(C(=O)O)N2C(=O)C(NC(=O)C(N)c3ccc(O)cc3)C2SC1 (stereo unspecified) | x | x | x | x | -29%[2.33 µM]
O=C(CSc1ccccn1)N1CCN(c2ccccc2)CC1 | -16% | -12% | 8% | 3% | u
CCCn1c(=O)n(C)c(=O)c2c(SC(C)C(=O)NCC3CCCO3)nc(CC(C)C)nc21 (stereo unspecified) | -23% | -4% | 4% | 8% | -38%
Cc1ccc(Nc2nc(N3CCOCC3)nc(N3CCOCC3)n2)cc1C | -3% | x | u | 20% | 50µM*
Cc1ccc2c(=O)cc(C(=O)Nc3c(C(=O)c4ccccc4)oc4ccccc34)oc2c1C | -11% | x | -5% | 15% | -9%[59 µM]
Cc1ccc(-c2nc(S(=O)(=O)c3ccc(C)cc3)c(N(C)C)o2)cc1 | u | x | u | -12% | 10µM*
COc1cccc(C(=O)NCCS(=O)(=O)N2CCCCC2)c1 | -3% | -4% | 12% | 22% | 11µM*
Cc1cc(C)nc(SCC(=O)NN)n1 | -4% | -25% | 50µM* | 6% | 22µM*
COc1ccc(S(=O)(=O)N(CC(=O)NCCc2ccccc2)c2ccc(Cl)cc2)cc1 | -21% | x | -3% | -8% | 16µM*
O=C(CSc1ccc2c(c1)OCCO2)NCc1ccco1 | -17% | -6% | u | 24% | 50µM*
Nc1nc(-c2cccs2)c(-c2cccs2)s1 | -26% | x | u | u | u
Cc1ccsc1/C=N/n1c(-c2ccco2)n[nH]c1=S | 7.1µM* | -3% | -21%[57.1 µM] | -10% | 0.79µM*
Cc1ccc(NC(=O)Cn2nc(C)c3nn(-c4ccc(Cl)cc4)c(C)c3c2=O)cc1F | -18% | x | 8% | 16%[57 µM] | 17%[59 µM]
SMILES | JMJD2A Tudor | L3MBTL1 block | BAZ2B block | HP1b chromo inh | G9a block
C[C@@H]1C=C[C@](Cc2ccccc2)(C(=O)NCCc2c[nH]c3ccccc23)N1C(=O)c1ccccc1 | u | -7% | u | -16% | 50µM*
CCCC(=O)Oc1c(Sc2ccc(Cl)cc2)c(C)nn1-c1ccccc1 | -35% | x | 3% | 13% | 4µM*
CC(=O)Nc1ccc(C(=O)COC(=O)C2CC2C)c(F)c1 (stereo unspecified) | -8% | -1% | -2% | 39% | u
COc1cc(OC)cc(C(=O)n2cnnc2N)c1 | -6% | x | -32% | 35% | 45µM*
C/C(=C\C(=O)c1cccnc1)Nc1ccc(C(=O)O)cc1 | u | x | u | 15% | 2.2µM*
O=S(=O)(c1cccc(-c2csc(-c3cccnc3)n2)c1)N1CCCCC1 | -29% | x | -24% | 26% | -4%[2.33 µM]
CSc1ccc(CCNC(=O)c2c(C)nn(-c3ccc(F)cc3)c2-n2cccc2)cc1 | -8% | x | -16% | 60% | u
COCC(=O)OCC(=O)N1N=C(c2ccc(Cl)cc2)CC1c1ccco1 (stereo unspecified) | -31% | -16% | u | -8% | u
O=C(O)c1ccc(-c2ccc(/C=c3/sc4nc5ccccc5n4c3=O)o2)cc1Cl | 20µM* | x | 40µM* | 18µM* | 5µM*
CC1CCCCN1C(=O)CSc1nnc(-c2ccco2)n1CC1CCCO1 (stereo unspecified) | 0% | -3% | 2% | 32% | 14µM*
Cc1c(C(=O)NCc2ccccc2Cl)sc2nc3n(c(=O)c12)CCCC3 | -18% | x | -29% | 11% | u
CCOc1ccc(NC(=O)c2sc3nc(-c4ccc(OC)cc4)cn3c2C)cc1 | -15% | x | -7% | 17%[57 µM] | -3%[59 µM]
C=CCC(CC=C)(CNC(=O)C(=O)Nc1ccc(C)cc1)c1ccccc1 | 4% | x | 2% | 44% | -5%[59 µM]
COCCn1c(-c2ccccc2)csc1=Nc1cccnc1 | u | u | 40µM* | u | 40µM*
Cc1nc(-c2ccc(C)c(N3CCN(C(=O)Nc4cccc(Cl)c4C)CC3)c2)no1 | 4% | x | 1% | 30%[57 µM] | 15%[59 µM]
Cc1cc(C)cc(NC(=O)[C@H](NC(=O)[C@@H]2Cc3ccccc3CN2)c2ccccc2)c1 | -15% | x | -26% | 15% | 79µM*
C=CCOc1ccc(C2/C(=C(\O)c3ccc4c(c3)OCCO4)C(=O)C(=O)N2CCCN2CCOCC2)cc1 (stereo unspecified) | -14% | x | -24%[57.1 µM] | 13% | 50µM*
Fc1ccc2c(c1)C(c1ccc(N3CCOCC3)cc1)=NNC(c1cccs1)=N2 | 25µM* | -28% | 35µM* | -37% | 20µM*
COc1ccc(OCC(O)CNC(=O)Nc2cccc3ccccc23)cc1 (stereo unspecified) | -30% | -12% | -16% | -10% | -17%
CC(C(=O)N(C)Cc1cccc(F)c1)N1CCN(S(=O)(=O)c2ccc3c(c2)OCCCO3)CC1 (stereo unspecified) | -16% | 6% | 9% | 22% | 40µM*
O=C(NCCc1ccc(Cl)cc1)C1CCN(Cc2cc3ccccc3n2Cc2ccccc2)CC1 | -21% | x | -20% | 33% | 10%[59 µM]
CS(=O)(=O)c1ccc(C(=O)Nc2ccc(N3CCCC3)cc2)c(Cl)c1 | -17% | -20% | -12% | -10% | 10µM*
Cc1nc2ccccc2n1-c1ccccc1 | 3% | 2% | 13% | 34% | -6%
CCOC(=O)Oc1c(OC)cc(C(=O)O[C@H]2C[C@H]3CN4CCc5c([nH]c6cc(OC)ccc56)[C@@H]4C[C@H]3[C@@H](C(=O)OC)[C@@H]2OC)cc1OC | x | x | x | x | -6%[21.5 µM]
